Compounds with a hit are over-represented: about 0.9% of the library has one in this group of screens.
SRC1 TRFRET art – TR-FRET detection interference compounds, primary screen, artefact control for PPARgamma SRC-1 recruitment agonists, biochemical, TR-FRET emission ratio | TR-FRET detection artefact counter-screen; active compounds read high | TR-FRET ratio at 8 µM | hit rate 0.34% among 99,000; in the data active = TR-FRET ratio above about 2300
SRC3 TRFRET art – TR-FRET detection interference compounds, artefact control for PPARgamma SRC-3 recruitment agonists, biochemical, TR-FRET ratio; AID 1048, 2008; TR-FRET ratio at 8 µM; hit rate 0.39% among 99,000; TR-FRET artefact counter-screen, PPARgamma/SRC-3 format; active compounds read high
PPARg SRC-1 ag – PPARgamma agonists recruiting SRC-1 coactivator, primary screen, biochemical. Peroxisome proliferator-activated receptor gamma (Homo sapiens), P37231. PPARgamma-SRC-1 coactivator recruitment biochemical assay. activation, % at 8 µM. hit rate 0.41% among 200,000. AID 631, 2007; in the data active = activation above about 19%;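 note: 0% = DMSO and 100% = reference agonist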
Target sequence (P37231 whole entry, looked up): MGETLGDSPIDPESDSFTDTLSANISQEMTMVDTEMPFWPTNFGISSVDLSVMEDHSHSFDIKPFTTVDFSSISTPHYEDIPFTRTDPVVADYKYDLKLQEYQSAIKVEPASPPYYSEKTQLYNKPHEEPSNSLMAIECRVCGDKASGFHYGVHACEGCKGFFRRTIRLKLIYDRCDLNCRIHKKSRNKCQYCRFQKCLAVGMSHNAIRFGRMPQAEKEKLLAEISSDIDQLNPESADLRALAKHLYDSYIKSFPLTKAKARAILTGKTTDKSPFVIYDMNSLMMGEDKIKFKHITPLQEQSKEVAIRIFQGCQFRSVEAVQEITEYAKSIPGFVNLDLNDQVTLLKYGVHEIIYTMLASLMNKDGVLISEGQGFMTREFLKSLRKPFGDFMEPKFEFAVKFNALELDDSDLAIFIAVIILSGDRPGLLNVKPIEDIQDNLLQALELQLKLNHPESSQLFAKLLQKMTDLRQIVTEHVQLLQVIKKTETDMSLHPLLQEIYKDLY
SRC2 TRFRET art – TR-FRET signal artefacts, primary screen, artefact control for PPARgamma SRC-2 agonist project, biochemical; TR-FRET artefact counter-screen; active compounds read high; TR-FRET ratio at 8 µM; hit rate 0.4% among 200,000; AID 1049, 2008
PPARg SRC-3 ag – PPARgamma agonists recruiting SRC-3 coactivator, primary screen, biochemical; biochemical PPARgamma/SRC-3 coactivator recruitment assay; Peroxisome proliferator-activated receptor gamma (Homo sapiens), P37231; activation, % at 8 µM; hit rate 0.26% among 200,000; in the data active = activation above about 23%;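 note: 0% = DMSO and 100% = reference agonist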
PPARg SRC2 recr – agonists of PPARg-SRC-2 recruitment, primary screen, biochemical, HTS; Peroxisome proliferator-activated receptor gamma (Homo sapiens), P37231; PPARgamma LBD-SRC-2 recruitment; hit rate 0.34% among 200,000; activation, % at 8 µM; in the data active = activation above about 22%;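 note: 0% = vehicle and 100% = reference agonist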
* hit, by the source's call; . = not tested or not shown. Cut-off read from the data, not from the text of the source, unless noted: active = TR-FRET ratio above about 2000; inactive = the rest.

SMILES	SRC1 TRFRET art	SRC3 TRFRET art	PPARg SRC-1 ag	SRC2 TRFRET art	PPARg SRC-3 ag	PPARg SRC2 recr
Clc1ccc(-c2cn3cc(Br)ccc3n2)cc1Cl	2103	1909	7	2032*	8	17
O=C(CN1C(=O)NC2NC(=O)NC21)N/N=C/c1ccccc1F (configuration not stated)	1970	1674	11	1577	1	-6
CCN(CC)c1ccc2cc(-c3nc4ccccc4[nH]3)c(=O)oc2c1	.	.	26*	1621	9	5
COc1ccc(N2CC(NC(=O)Nc3ccccc3)CC2=O)cc1 (configuration not stated)	1759	1550	0	1485	11	8
Cc1cc(C)c2nc(SCC(=O)N3CC(=O)Nc4ccccc43)c(C#N)cc2c1	.	.	-4	3300*	-2	12
O=C(c1ccc(COCC(F)(F)F)o1)N1CCCC1	1695	1707	2	1470	-3	5
COC(=O)c1cccc(NC2CC(=O)N(c3ccc(OC)c(OC)c3)C2=O)c1 (configuration not stated)	2727*	1521	18	1810	5	6
O=C(NCc1ccccn1)c1cc(-c2ccc(-c3ccccc3)cc2)nc2ccccc12	1888	2387*	2	1653	-1	1
O=c1c2cnn(-c3ccccc3)c2nc(-c2cccs2)n1-c1cccc(Cl)c1	1717	2389*	3	1669	11	0
O=C(CSc1nnnn1-c1ccccc1)Nc1nsc(-c2ccc(Cl)cc2)n1	1911	2179*	7	1576	7	2
O=c1cc(-c2ccccc2)[nH]n1-c1ccc([N+](=O)[O-])cc1	.	.	1	1468	6	-6
COc1ccc2c(c1)oc(=O)c1ccccc12	1968	1747	-1	1366	-4	-2
CN(Cc1ccc(OC(F)F)cc1)Cc1nc2c(Br)cc(Br)cc2c(=O)[nH]1	2212	2068*	14	1842	7	10
CCOC(=O)Cc1csc(NC(=O)CSc2nc(-c3ccccc3)c(C#N)c(=O)[nH]2)n1	1835	1539	5	1702	0	6
COC(=O)c1ccc(C(=O)OC)c(NC(=O)C(C)(C)C)c1	3181*	1496	46*	1765	0	9
COc1ccc(-c2cn3cccnc3n2)cc1Br	1584	1496	0	1548	0	1
CS(=O)(=O)N(CC(=O)NCc1ccncc1)Cc1ccc(Cl)cc1	.	.	-5	1331	28*	5
N/C(=N\OC(=O)COc1ccc(Br)cc1Cl)c1ccccn1	1963	1619	9	1664	4	5
CN(C)C=Nc1c(C(=O)c2ccccc2)sc2nccc(N(C)C)c12	2016	1650	-2	1610	0	10
Cc1occc1C(=O)N/N=C/C=C\c1ccccc1[N+](=O)[O-]	1846	1550	10	1654	6	5
O=C(O)/C(=C\c1cccs1)c1ccccc1	1679	1728	-8	1316	5	7
COc1ccc(CCCc2n[nH]c(=S)o2)cc1	1887	1430	7	2009*	-1	-2
O=C(c1cnn2c(C(F)F)cc(-c3ccccc3)nc12)N1CCCc2ccccc21	.	.	3	1429	-5	-1
Cc1ccc(CNC(=O)Cn2cccc2C(=O)c2ccccc2C)cc1	1729	1741	6	1444	5	7
NC(=O)c1c(NC(=S)Nc2ccccc2)sc2c1CCCC2	2381*	2002	5	1869	7	14
SMILES	SRC1 TRFRET art	SRC3 TRFRET art	PPARg SRC-1 ag	SRC2 TRFRET art	PPARg SRC-3 ag	PPARg SRC2 recr
N/C(=N\OC(=O)COc1ccc2ccccc2c1Br)c1cccnc1	2331*	1766	4	1797	7	14
O=C(c1cc(COc2ccc(F)cc2Cl)on1)N1CCC(OCc2cccnc2)CC1	2026	1604	9	1728	4	4
CCC(=O)Nc1ccc(C(=O)N/N=C/c2ccc([N+](=O)[O-])cc2)cc1	2345*	1554	11	1712	7	4
CCCCN(CC)CCCNC(=O)CC1Nc2ccccc2NC1=O (configuration not stated)	.	.	11	1542	13	22*
CCOC(=O)N1CCC(n2c(SCC(=O)NCCc3ccc(S(N)(=O)=O)cc3)nc3ccccc3c2=O)CC1	2013	1523	-4	1504	-2	-4
CCC(C)c1ccc(OCCn2cc(/C=N/NC(=O)CSc3nnc(C)s3)c3ccccc32)cc1 (configuration not stated)	.	.	5	1481	-4	7
CCN(CC)CCN(Cc1cc2cc3c(cc2[nH]c1=O)OCCO3)C(=O)NC1CCCCC1	.	.	19*	1649	3	-2
Cc1cc(C)c(NC(=O)c2cc(=O)c3ccccc3o2)c(C)c1	1603	1246	-1	1429	0	8
O=S(=O)(Nc1cccc(C(F)(F)F)c1)c1cnc[nH]1	1838	1615	5	1811	1	35*
CSc1nc2sccc2c(=O)[nH]1	1900	1619	-3	1538	1	-2
CCc1cc2cc(C(=O)Nc3ccc(C)cc3)sc2s1	.	.	7	1676	7	24*
O=C(O)CCC(=O)NNC(=O)c1ccc(Br)cc1	1877	1786	-3	1660	-1	0
CC(C)(C)c1ccc(C(=O)NCC(=O)OCC(=O)c2ccc3c(c2)-c2ccccc2C3)cc1	2576*	1890	1	2064*	2	7
COc1ccc(CNC(=O)C2CCCN2)cc1OC (configuration not stated)	1668	1775	1	1474	0	7
COC12NC(=O)N(C)C1(OC)C(=O)N(C)C(=O)N2C (configuration not stated)	1860	1443	4	1601	4	6
CC(=O)Nc1ccc(N/C=C/C(=O)c2ccco2)cc1	.	.	3	1573	-2	5
CC/C(=N/OC(=O)c1cccc(C)c1)C(=O)c1cccs1	1901	1540	7	1784	1	3
O=C(COc1cccc(Cl)c1)Nc1nc(-c2ccc(S(=O)(=O)N3CCOCC3)cc2)cs1	.	.	11	2278*	21	11
O=C(Nc1ccc2ccccc2c1)c1cn(-c2ccccc2)nc1-c1cccs1	.	.	11	2107*	14	9
Clc1ccc(Cl)c2sc(N3CCCC3)nc12	.	.	2	1469	-3	-6
CCSc1oc(-c2ccccc2)nc1S(=O)(=O)c1ccccc1	.	.	0	1802	10	14
N/C(=N\OC(=O)COc1ccc2ccccc2c1Br)c1ccccn1	2360*	2027	8	1993*	11	20
Cc1cc2cc3c(cc2nc1SCc1ccc(C(=O)O)cc1)OCCO3	1728	1655	10	1513	-6	12
CCCOc1cc(N(CC)CC)ccc1/C=C(/C#N)c1nc2ccc(C)cc2[nH]1	.	.	2	2008*	5	37*
O=C(N/N=C/C=C\c1ccccc1[N+](=O)[O-])c1ccco1	1928	1595	14	1978*	6	3

High-throughput results: PubChem, The Scripps Research Institute Molecular Screening Center
